Results filed as inconclusive are left out. The source made the active and inactive calls. How the source made its calls: active means hit-call score of the fitted dose curve at least 0.9, where 1 is the maximum; inconclusive means response in the unintended direction; inactive means score below 0.9.

This experiment in a line: ACEA_ER_80hr: ACEA Biosciences xCELLigence Real-Time Cell Analysis on Estrogen Receptor Agonism for Proliferation (AID 2282667). As to conditions: T47D proliferation, impedance (xCELLigence), 80 h. The procedure, abridged: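 T-47D cells monitored by electrical impedance (xCELLigence) with compound present throughout; 80 h timepoint, positive-direction fitting versus DMSO. Eight-point 1:4 dilutions from 100 uM final, duplicate plates.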
As to `CCOC(=O)CC1(C)OCC(C)O1` (configuration not stated), the compound was called inactive.

A word on the AC50: it is the concentration giving half of the maximal activity seen. As to `CCCc1ccc(O)cc1`, the AC50 was 50 µM (active).

For `CCCC1CCOC(C)S1` (configuration not stated), the compound was called inactive.

For the compound `CCOC(=O)C(=O)OCC`, the call was inactive.

`CCCCN(CCO)CCO`: the outcome was inactive.

Consider `Brc1cc(Br)cc(Br)c1`, for which the call was inactive.

On to `CC(=O)c1ccc(O)cc1`, for which the outcome was inactive.

For the compound `CC(=O)CCc1ccc(O)cc1`, the outcome was inactive.

With `CCO[Si](CCC#N)(OCC)OCC`, the compound was called inactive.

`CCC(C)(C)c1cc(O)c(C(C)(C)CC)cc1O`: the outcome was inactive.

As to `CC1COC(=O)O1` (configuration not stated), the outcome was inactive.

For the compound `O=C(O)c1cccc(Cl)n1`, the compound was classed as inactive.

As for `CN(C)C(=O)Nc1ccccc1`, the call was inactive.

As for `CN(C)C`, the result was inactive.

As to `C1COCO1`, the call was inactive.

Turning to `CCC(=O)OCC=Cc1ccccc1`, the AC50 is 10.5 µM (active).

`O=C(O)c1ccccc1O`: the compound was called inactive.

Turning to `Nc1ccc(N)c([N+](=O)[O-])c1`, the compound was called inactive.

`CCc1cccc(O)c1`: the call was inactive.

On to `C[C@H](CCC(=O)O)[C@H]1CC[C@H]2[C@@H]3CC[C@@H]4C[C@H](O)CC[C@]4(C)[C@H]3CC[C@]12C`, for which the result was inactive.

With `CC(O)COCC(C)O` (configuration not stated), the compound was called inactive.

On to `C=C(F)C(=O)OC(C(F)(F)F)C(F)(F)F`, for which the compound was classed as inactive.

In the case of `Nc1ccc(O)c(N)c1`, the outcome was inactive.

With `C=C1CC[C@H]2O[C@]2(C)CC[C@@H]2[C@@H]1CC2(C)C`, the compound was classed as inactive.

On to `Cc1cccc(O)c1`, for which the compound was called inactive.

Consider `O=C(OCc1ccccc1)c1ccccc1O`, for which the compound was classed as inactive.

`CCCCC/C=C\C=C\C(=O)OCC`: the outcome was inactive.

As for `CCCCC(CC)COCCO` (configuration not stated), the compound was called inactive.

On to `CCNC(=S)NCC`, for which the outcome was inactive.

`COc1cc(OC)c2ccc(=O)oc2c1`: the call was inactive.

Turning to `CC(C)=CC(=O)O`, the AC50 is 3.27 µM (active).

Take `CCCCCCCC(=O)N(C)C`: the compound was called inactive.

As to `CC1=CC(O)CC(C)(C)C1` (configuration not stated), the outcome was inactive.

Turning to `CC1=CC[C@@H]2C[C@H]1C2(C)C`, the result was inactive.

For the compound `CCC(C)(C)C1CCC(OC)CC1` (configuration not stated), the call was inactive.

Regarding `O=C1OC2(c3ccc(O)cc3Oc3cc(O)ccc32)c2ccccc21`, the compound was classed as inactive.

On to `O=C(O)c1cc2ccccc2cc1O`, for which the call was inactive.
